According to PubChem BioAssay (NCATS):
Results filed as inconclusive are left out. Active and inactive are the calls of the source. Calls come from the whole dose curve; as a rule, active = well fitted curve in the direction sought with a large enough effect; inconclusive = small, poorly fitted or top-dose-only effect, or another doubt; inactive = no such curve, though single readings can be large; an effect the other way counts as inactive or inconclusive.

How the values were obtained:
[1] = qHTS for inhibitors of adenylyl cyclases using a fission yeast platform: a pilot screen against the NCATS LOPAC library (AID 1347410);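 note: plate controls were DMSO vehicle for no effect and DPI positive control for full effect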
How it was run: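 Inhibition of GNAS-stimulated AC9 activity in S. pombe was inferred from derepression of a PKA-repressed fbp1-GFP reporter, measured as cytometric fluorescence after 18 h at 30C with compounds at up to 57 µM.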

[2] = target: Protein phosphatase 1D (Homo sapiens) (UniProt O15297); assay: RapidFire Mass Spectrometry qHTS Assay for Modulators of WT P53-Induced Phosphatase 1 (WIP1) (AID 1347424);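 note: amount of dephosphorylated VEPPL-S-QETFS peptide product formed by WIP1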; note: potency is the fitted concentration of half-maximal effect;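 for activity change, negative = inhibition: series mostly up to about 63 µM; plate controls were DMSO wells for no effect and GSK830371 inhibitor control at 10 µM for full effect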
How it was run: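 10 nM WIP1 + cpd, 1 h RT; + 2 uM VEPPL-pS-QETFS, 5 min RT; stop 0.5% formic acid; labelled product standard 1 uM; RapidFire MS. Buffer 50 mM Tris pH 7.5, 30 mM MgCl2, 1 mM TCEP.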

[3] = target: Protein phosphatase 1D (Homo sapiens) (UniProt O15297); assay: Rhodamine-PBP qHTS Assay for Modulators of WT P53-Induced Phosphatase 1 (WIP1) (AID 1347425); note: % of control where 0% means no effect
How it was run: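 The read-out is the change in Rhodamine-PBP fluorescence (f1 - f0, ex 525/em 598 nm) as Pi is released, read each minute for 11 min. Final reaction: 5 nM WIP1, 10 uM phosphopeptide VEPPL-pS-QETFS, 10 uM Rh-PBP, 50 mM Tris-HCl pH 7.5, 30 mM MgCl2. Compound was preincubated with enzyme for 1 hour at room temperature.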

[4] = Validation qHTS assay for inhibitors of Activation Induced Cytidine Deaminase (AID): UDG Counterscreen signal (AID 1347427); note: 0% is about no effect
How it was run: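 Counterscreen read of UDG activity (2 U/mL, 4/3x) in the FRET deamination format with AID (1 uM, 4/3x), DJC20/DJC23 substrates (250 nM, 4x), 4 h at room temperature. NaOH stop, fluorescence at 560 ex/665 em.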

[5] = target: Single-stranded DNA cytosine deaminase (Homo sapiens) (UniProt Q9GZX7); assay: Validation qHTS assay for inhibitors of Activation Induced Cytidine Deaminase (AID): AID signal (AID 1347429); note: % is set by controls: 0 for no effect and ±100 for the full control effect
How it was run: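 AID and UDG were combined and compounds added at final up to 114 uM, then DJC20/DJC23 FRET substrate was added for 4 hr at room temperature. NaOH was then added for 30 min before fluorescence was read at 540/590 nm.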

[6] = Primary qHTS for inhibitors of La Crosse Virus (LACV) - induced cell death in SH-SY5Y cells (AID 1508616);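 note: top concentration of the series differs between compounds; 0% = infected DMSO wells and 100% = uninfected DMSO wells; higher means more rescue of cells from virus-induced death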
How it was run: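 Luminescent ATP readout (ATPLite 1step, 5 min room temperature) measured rescue from LACV-induced death after 6 days of infection at 0.01 MOI; normalized to infected DMSO wells and uninfected DMSO wells.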

[7] = target: Calcium and integrin-binding protein 1 (Homo sapiens) (UniProt Q99828); assay: Validation qHTS for Identification of Calcium Integrin Binding protein 1 (CIB1) Competitor (AID 1508618); note: % is set by controls: 0 for no effect and ±100 for the full control effect
How it was run: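 CIB1-GST (1 uM final) incubated 15 min at room temperature with compounds (up to 114 uM), then FITC-labelled alphaIIb peptide (100 nM) added. FP read (Ex 480/Em 540) after 15 min, pH 7.4 buffer containing 5 mM CaCl2.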

[8] = target: Calcium and integrin-binding protein 1 (Homo sapiens) (UniProt Q99828); assay: Primary qHTS for Identification of Calcium Integrin Binding Protein 1 (CIB1) Competitor (AID 1508620);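 note: GST tagged CIB1 binding a fluorescein labelled alphaIIb integrin peptide tracer; top concentration of the series differs between compounds; % is set by controls: 0 for no effect and ±100 for the full control effect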
How it was run: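 CIB1-GST (1 uM final) and compound incubated 15 min at room temperature before adding FITC-alphaIIb peptide tracer (100 nM final). Competition for binding read by fluorescence polarization (ex 480, em 540) after another 15 min at room temperature.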

[9] = target: Calcium and integrin-binding protein 1 (Homo sapiens) (UniProt Q99828); assay: Confirmatory qHTS for Identification of Calcium Integrin Binding Protein 1 (CIB1) Competitor (AID 1508617); note: % is set by controls: 0 for no effect and ±100 for the full control effect; nearly all actives have a fitted effect of over 65% in size
How it was run: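 Compounds at up to 114 uM final met 1 uM GST-tagged CIB1 for 15 min at room temperature (HEPES pH 7.4, 5 mM CaCl2). FITC-labelled alphaIIb peptide, 100 nM, added; polarization read after 15 min more.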

Chain of Single-stranded DNA cytosine deaminase (Homo sapiens) (Q9GZX7 whole entry, looked up): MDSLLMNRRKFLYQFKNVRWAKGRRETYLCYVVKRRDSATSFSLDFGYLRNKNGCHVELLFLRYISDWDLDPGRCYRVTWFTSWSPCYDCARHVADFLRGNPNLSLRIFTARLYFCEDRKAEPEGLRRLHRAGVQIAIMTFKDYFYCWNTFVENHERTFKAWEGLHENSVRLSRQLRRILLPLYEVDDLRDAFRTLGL
Chain of Calcium and integrin-binding protein 1 (Homo sapiens) (Q99828 whole entry, looked up): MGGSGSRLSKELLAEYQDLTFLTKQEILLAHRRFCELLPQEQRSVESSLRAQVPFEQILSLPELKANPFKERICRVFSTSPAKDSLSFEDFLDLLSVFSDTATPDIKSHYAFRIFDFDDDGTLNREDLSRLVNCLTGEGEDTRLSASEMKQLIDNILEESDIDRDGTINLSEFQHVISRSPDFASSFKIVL
Chain of Protein phosphatase 1D (Homo sapiens) (O15297 whole entry, looked up): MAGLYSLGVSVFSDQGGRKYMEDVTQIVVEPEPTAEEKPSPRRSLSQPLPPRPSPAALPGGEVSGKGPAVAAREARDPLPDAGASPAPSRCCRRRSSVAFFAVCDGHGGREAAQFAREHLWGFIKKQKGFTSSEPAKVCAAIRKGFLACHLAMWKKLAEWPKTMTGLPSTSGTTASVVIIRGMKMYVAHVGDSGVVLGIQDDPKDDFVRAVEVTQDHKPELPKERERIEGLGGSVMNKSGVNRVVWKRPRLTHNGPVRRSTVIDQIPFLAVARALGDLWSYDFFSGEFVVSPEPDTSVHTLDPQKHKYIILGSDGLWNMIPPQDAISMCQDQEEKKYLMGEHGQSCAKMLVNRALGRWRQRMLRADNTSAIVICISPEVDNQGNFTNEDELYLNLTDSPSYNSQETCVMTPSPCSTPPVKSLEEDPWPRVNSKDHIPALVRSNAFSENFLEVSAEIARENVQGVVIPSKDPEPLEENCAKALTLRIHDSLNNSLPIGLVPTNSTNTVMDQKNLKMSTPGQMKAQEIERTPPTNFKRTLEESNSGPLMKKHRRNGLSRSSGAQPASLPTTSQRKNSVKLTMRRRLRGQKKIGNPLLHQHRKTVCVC

CNCCC(Oc1ccccc1OC)c1ccccc1 (stereo not given)
inactive: outcome [1] | Potency [2] | outcome [3] | outcome [4] | Potency [5] | Potency [6] | outcome [7] | Potency [8]

Cc1nc2sccn2c(=O)c1CCN1CCC(=C(c2ccc(F)cc2)c2ccc(F)cc2)CC1
inactive: outcome [1] | Potency [2] | outcome [3] | outcome [4] | Potency [6]

CCn1nc(C(=O)O)c(=O)c2cc3c(cc21)OCO3
inactive: outcome [1] | Potency [2] | outcome [3] | outcome [4] | Potency [6] | outcome [7]

O=C1NCN(c2ccccc2)C12CCN(CCCC(c1ccc(F)cc1)c1ccc(F)cc1)CC2
inactive: outcome [1] | Potency [2] | outcome [3] | outcome [4] | Potency [6]

NC(N)=NC(=O)Cc1c(Cl)cccc1Cl
inactive: outcome [1] | Potency [2] | outcome [3] | outcome [4] | Potency [5] | Potency [6] | outcome [7] | Potency [8]

O=C(O)CN(CCN(CC(=O)O)CC(=O)O)CCN(CC(=O)O)CC(=O)O
inactive: outcome [1] | Potency [2] | outcome [3] | outcome [4] | Potency [5] | Potency [6] | outcome [7] | Potency [8]

CCCN1C[C@H](CSC)C[C@@H]2c3cccc4[nH]cc(c34)C[C@H]21
inactive: outcome [1] | Potency [2] | outcome [3] | outcome [4] | Potency [5] | Potency [6] | Potency [8]

NC1=NCC2c3ccccc3Cc3ccccc3N12 (stereo not given)
inactive: outcome [1] | Potency [2] | outcome [3] | outcome [4] | Potency [5] | Potency [6] | outcome [7] | Potency [8]

CC(C)(C)c1ccc(C(=O)CCCN2CCC(OC(c3ccccc3)c3ccccc3)CC2)cc1
inactive: outcome [1] | Potency [2] | outcome [3] | outcome [4] | Potency [5] | Potency [6] | outcome [7] | Potency [8]

CCCCNc1c(C(=O)OCC)c(C)nc2c1cnn2CC
inactive: outcome [1] | Potency [2] | outcome [3] | outcome [4] | Potency [6] | outcome [7]

CNCCCN1c2ccccc2CCc2ccccc21
inactive: outcome [1] | Potency [2] | outcome [3] | outcome [4] | Potency [5] | Potency [6] | outcome [7] | Potency [8]

c1cnc(N2CCN(Cc3ccc4c(c3)OCO4)CC2)nc1
inactive: outcome [1] | Potency [2] | outcome [3] | outcome [4] | Potency [6] | outcome [7]

COc1ccc2c(c1OC)C(=O)O[C@@H]2[C@H]1c2c(cc3c(c2OC)OCO3)CCN1C
inactive: outcome [1] | Potency [2] | outcome [3] | outcome [4] | Potency [5] | Potency [6] | outcome [7] | Potency [8]

CC(=O)Oc1cc(C(C)C)c(OCCN(C)C)cc1C
inactive: outcome [1] | Potency [2] | outcome [3] | outcome [4] | Potency [6]

CCn1cc(C(=O)O)c(=O)c2cc3c(cc21)OCO3
inactive: outcome [1] | Potency [2] | outcome [3] | outcome [4] | Potency [5] | Potency [6] | outcome [7] | Potency [8]

COc1cc2c(cc1OC)-c1cc(=Nc3c(C)cc(C)cc3C)n(C)c(=O)n1CC2
inactive: outcome [1] | Potency [2] | outcome [3] | outcome [4] | Potency [6] | outcome [7] | Potency [8]

C=CCc1ccccc1OCC(O)CNC(C)C (stereo not given)
inactive: outcome [1] | Potency [2] | outcome [3] | outcome [4] | Potency [5] | Potency [6] | outcome [7] | Potency [8]

CN1CCN(CC(=O)N2c3ccccc3C(=O)Nc3cccnc32)CC1
inactive: outcome [1] | activity change, negative = inhibition [2] -2.97% [at 6.17 µM] | activity change, negative = inhibition [3] 8.19% [at 4.81 µM] | outcome [4] | Potency [5] | Potency [6] | outcome [7] | activity change, negative = inhibition [8] -0.936% [at 12.4 µM]

Cc1nc2c([nH]1)c(=O)n(C)c(=O)n2Cc1ccco1
inactive: outcome [1] | Potency [2] | outcome [3] | outcome [4] | Potency [6] | outcome [7]

FC(F)(F)c1ccccc1-n1ccnc1
inactive: outcome [1] | Potency [2] | outcome [3] | outcome [4] | Potency [6] | outcome [7]

CCN1CCc2nc(N)oc2CC1
inactive: outcome [1] | Potency [2] | outcome [3] | outcome [4] | Potency [5] | Potency [6] | Potency [8]

CSc1ccc(C(=O)c2[nH]c(=O)[nH]c2C)cc1
inactive: outcome [1] | Potency [2] | outcome [3] | outcome [4] | Potency [5] | outcome [7]

C[C@]12CCC(=O)C=C1CC[C@@H]1[C@@H]2C(=O)C[C@@]2(C)[C@H]1CC[C@]2(O)C(=O)CO
inactive: outcome [1] | Potency [2] | outcome [3] | outcome [4] | Potency [5] | Potency [6] | outcome [7] | Potency [8]

CN/C(=C\[N+](=O)[O-])NCCSCc1ccc(CN(C)C)o1
inactive: outcome [1] | Potency [2] | outcome [3] | outcome [4] | Potency [6] | outcome [7] | Potency [8]

OC(CCN1CCCCC1)(c1ccccc1)C1CCCCC1 (stereo not given)
inactive: outcome [1] | Potency [2] | outcome [3] | outcome [4] | Potency [6]

C[C@]12CCC(=O)C=C1CC[C@@H]1[C@@H]2CC[C@@]2(C)[C@H]1CC[C@]2(O)C(=O)CO
inactive: outcome [1] | Potency [2] | outcome [3] | outcome [4] | Potency [6] | outcome [7] | Potency [8]

CCOC(=O)C1=C(C)NC(C)=C(C(=O)OC)C1c1cccc([N+](=O)[O-])c1 (stereo not given)
inactive: outcome [1] | Potency [2] | outcome [4] | Potency [6]

N[C@@H](COP(=O)(O)O)C(=O)O
inactive: outcome [1] | Potency [2] | outcome [4] | Potency [6] | outcome [7] | Potency [8]

Cc1nnc(SCC2=C(C(=O)O)N3C(=O)[C@@H](NC(=O)Cn4cnnn4)[C@H]3SC2)s1
inactive: outcome [1] | Potency [2] | outcome [3] | Potency [6]

Brc1c(NC2=NCCN2)ccc2nccnc12
inactive: outcome [1] | outcome [3] | outcome [4] | Potency [6] | outcome [7] | Potency [8]

CC[N+](C)(C)c1cccc(O)c1
inactive: outcome [1] | Potency [2] | outcome [3] | outcome [4] | Potency [6] | outcome [7] | Potency [8]

Cc1ccc(Cl)c(Nc2ccccc2C(=O)O)c1Cl
inactive: outcome [1] | outcome [4] | Potency [6] | Potency [8]
active: Potency [2] 17.8 µM

CCn1ccnc1CC1COc2ccccc2O1 (stereo not given)
inactive: outcome [1] | Potency [2] | outcome [3] | outcome [4] | Potency [6] | outcome [7] | Potency [8]

CCOC(=O)C1=C(C)NC(C)=C(C(=O)OC)C1c1cccc(Cl)c1Cl (stereo not given)
inactive: outcome [1] | Potency [2] | Potency [6] | Potency [8]

C[C@H](CS)C(=O)N1CCC[C@H]1C(=O)O
inactive: outcome [1] | Potency [2] | outcome [3] | Potency [6]

C[C@]12CC[C@@H]3c4ccc(O)cc4C[C@@H](CCCCCCCCCS(=O)CCCC(F)(F)C(F)(F)F)[C@H]3[C@@H]1CC[C@@H]2O (stereo not given in full)
inactive: outcome [1] | Potency [2] | outcome [3] | outcome [4] | Potency [6] | outcome [7] | Potency [8]

CCCCNC(=O)NS(=O)(=O)c1ccc(C)cc1
inactive: outcome [1] | Potency [2] | outcome [3] | outcome [4] | Potency [6] | outcome [7] | Potency [8]

C[n+]1cc2c3c(ccc2c2ccc4cc5c(cc4c21)OCO5)OCO3
inactive: outcome [1] | Potency [2] | outcome [3] | outcome [9] | outcome [7]
